Here are results for 40 compounds from PubChem BioAssay (NCI).

This is part of a sample that, as a whole, favours compounds with a hit. Of some 83,000 tested, about 20% had one in any assay.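 48-hour exposure, single concentration, 96-well plates; percent growth endpoint where 0 means no net growth. Active: below 10.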 Values without a mark were called inactive. Calls of active or inactive are those of the source.

This assay has as its system OVCAR-3 ovarian. In words: NCI-60 one-dose screen, 48 h (100 = growth as untreated, 0 = no growth, -100 = all killed). Conditions: 10 µM unless noted. Here is the method:
Growth inhibition of the OVCAR-3 human tumor cell line is measured as a screen for anti-cancer activity. Cells are grown in 96 well plates and exposed to the test compound for 48 hours. Compounds are tested at a single concentration, which is 10^-5 M for most compounds. The reported endpoint is percent growth (GI% or GIPRCNT), where numbers from 0 - 100% represent growth inhibition, and numbers from -100% - 0 represent cell death. For example, a value of 40 represents 60% growth inhibition. A value of 0 means no net growth occurred over the course of the experiment. A value of -40 indicates 40% of cells at the beginning of the experiment died by the end of the experiment. A value of -100 means all cells are dead at the end of the experiment.
NCI-60 Human Tumor Cell Lines Screen was performed using the standard one-dose NCI protocol, which is described in more detail at https://dtp.cancer.gov/discovery_development/nci-60/default.htm.
Compounds with GIPRCNT values below 10 were considered active. Activity score was based on GIPRCNT using the following formula: […]
Score is 0 for GIPRCNT values of 100 or above, 50 for GIPRCNT values of 0, and 100 for GIPRCNT values of -100.
`Clc1ccc(N2COOC3(OOC2)C2CC4CC(C2)CC3C4)cc1`: the growth is 4.41% (active).
As for `C[C@@H]1CCC2[C@@H](C)[C@H](OC(=O)CCC(=O)NCCNC(=O)Cc3cc(=O)oc4cc(N(C)C)ccc34)O[C@@H]3O[C@]4(C)CC[C@@H]1C23OO4` (stereo not given in full), the growth is 37.7%.
On to `CN(C)CCCOc1ccc2c(c1)c(C(=O)C(=O)NCCO)cn2Cc1ccccc1`, for which the growth was 108%.
As to `CCOC(=O)c1c(C)n(Cc2ccccc2)c2cc(CN(C)C)c(O)cc12`, the growth was 79.4%.
Regarding `O=C(Nc1ccc(Br)cc1)c1cc(Br)cc(Br)c1O`, the growth was 32.9%.
`CCn1nccc1NC(=O)C(=O)c1cn(Cc2ccc(F)cc2)c2cccc(OC)c12`: the growth is 94%.
As for `COc1ccc(/C(C)=C(\c2ccc(OCCN3CCOCC3)cc2)c2ccc(OC(=O)Cc3ccccc3)cc2)cc1`, the growth was 101%.
With `CCCCNC(c1ccc(Cl)cc1)C(O)c1ccc(Cl)cc1` (stereo not given), the growth was 55.6%.
Consider `COC(=O)[C@@H](C)C[C@H](Cc1ccccc1)NC(=O)c1csc([C@@H](C[C@H](C(C)C)N(C)C(=O)[C@H](C)NC(=O)[C@H]2CCCN2C)OC(C)=O)n1`, for which the growth is 17.9%.
Consider `Cc1cc(N(CCCl)CCCl)ccc1C=Nc1ccccc1-c1ccccc1`, for which the growth is 88.3%.
Consider `COC1=CC(=O)O[C@@H](/C=C/c2ccc3c(c2)OCO3)C1`, for which the growth was 153%.
The figure for `CC(=O)O[C@H](C[C@H](C(C)C)N(C)C(=O)[C@@H](NC(=O)[C@H]1CCCCN1C)C(C)C)c1cccc(C(=O)N[C@@H](Cc2ccccc2)C[C@H](C)C(=O)O)n1` is -50.3% (active); for `CCCCCCCCCCCCCCCCCCOc1ccccc1COP(=O)(O)OOCC[N+](C)(C)C` it is -29.2% (active); for `CC[C@H](C)[C@H](NC(=O)[C@H]1CCCCN1C)C(=O)N(C)[C@H](CCc1nc(C(=O)N[C@@H](Cc2ccccc2)C[C@H](C)C(=O)OC)cs1)C(C)C` it is -18.6% (active).
The figure for `CC(C)(C)N1CC1C#N` (stereo not given) is 101%; for `O=C(CC1(O)C(=O)Nc2ccc(Cl)cc21)c1ccc(C(=O)NCC2CCC3(CC2)OOC2(CCCCC2)OO3)cc1` (stereo not given) it is -76.8% (active).
The figure for `COC(=O)[C@@H](C)C[C@H](Cc1ccccc1)NC(=O)c1csc([C@@H](C[C@H](C(C)C)N(C)C(=O)[C@@H](NC(=O)[C@H]2CCCCN2C)C(C(F)(F)F)C(F)(F)F)OC(C)=O)n1` is -42.5% (active).
Regarding `CCOP1(=O)CC(C)=C(Cl)C(P(=O)(OCC)OCC)C1` (stereo not given), the growth was 94.5%.
In the case of `COc1cc([C@@H]2c3cc4c(cc3[C@H](OC(C)=O)[C@H]3COC(=O)[C@H]23)OCO4)cc(OC)c1OC`, the growth is 1.52% (active).
With `CC[C@H](C)[C@H](NC(=O)NC(C)(C)C)C(=O)N(C)[C@H](C[C@@H](OC(C)=O)c1nc(C(=O)N[C@@H](Cc2ccccc2)C[C@H](C)C(=O)OC)cs1)C(C)C`, the growth is -16.8% (active).
For the compound `ClCCN(CCCl)c1ccc(OCc2ccccc2)cc1`, the growth is 78%.
The figure for `CC1(C)[C@H](O)[C@H](F)C[C@@]2(C)Oc3ccc(C(=O)Nc4ccc5c(c4)NC(=O)C54CCN(CCCCC#N)CC4)cc3C[C@H]12` is 61.3%; for `COc1cc(C=Nc2cccc(C(=O)O)c2)ccc1N(CCCl)CCCl` it is 105%.
As for `OCCCCCNC1CCCCC1`, the growth was 125%.
With `CCC1(C(C)C)C(=O)NC(=S)NC1=O`, the growth is 101%.
Take `Cc1c(NS(=O)(=O)c2ccccc2)ccc([N+](=O)[O-])c1Cl`: the growth was 42.2%.
Take `Cc1ccccc1NC(=NCCCN1CC1)Nc1ccccc1C`: the growth was 90.4%.
Regarding `N#C[S-].[Au+].c1ccc(CN2[CH-]N(Cc3ccccc3)C(c3ccccc3)=C2c2ccccc2)cc1`, the growth was -6.54% (active).
Turning to `CCn1c2ccccc2c2cc(C(=O)c3cccc4c3CCCN4)ccc21`, the growth was 103%.
With `COC(=O)C1OC(Oc2ccc(N(CCCl)CCCl)cc2)C(OC(C)=O)C(OC(C)=O)C1OC(C)=O` (stereo not given), the growth was 94.2%.
As to `COC(=O)[C@@H](C)C[C@H](Cc1ccccc1)NC(=O)c1csc([C@@H](C[C@H](C(C)C)N(C)C(=O)[C@@H](NC(=O)C23CC(NC(C)=O)(C2)C3)C2CC2)OC(C)=O)n1`, the growth was -7.77% (active).
The figure for `COC(=O)[C@@H](C)C[C@H](Cc1ccccc1)NC(=O)c1csc([C@@H](C[C@H](C(C)C)N(C)C(=O)[C@@H](NC(=O)[C@H]2CCCCN2C)C(C)C)OC(C)=O)n1` is -24.4% (active).
For the compound `COC(=O)[C@@H](C)C[C@H](Cc1ccccc1)NC(=O)c1csc([C@@H](C[C@H](C(C)C)N(C)C(=O)[C@@H](NC(=O)[C@H]2CCCCN2C)c2ccc(F)cc2)OC(C)=O)n1`, the growth was -17% (active).
As for `CN(C)C1C(=O)C(C(N)=O)=C(O)C2(O)C(=O)C3=C(O)c4c(O)cccc4C(C)(O)C3CC12.[Cl][Sb]([Cl])[Cl]` (stereo not given), the growth is 38%.
Take `CC[C@H](C)[C@H](NC(=O)C12CC(NC(C)=O)(C1)C2)C(=O)N(C)[C@H](C[C@@H](OC(C)=O)c1nc(C(=O)N[C@@H](Cc2ccccc2)C[C@H](C)C(=O)OC)cs1)C(C)C`: the growth is -42.3% (active).
As to `COc1ccc(Nc2ccnc3cc(Cl)ccc23)cc1CN(CCCl)CCCl`, the growth was -49.3% (active).
Regarding `C=CC[Se]C(=O)c1ccccc1OC(C)=O`, the growth is 2.36% (active).
Consider `C[C@]12C[C@@H](CO)[C@H](O)C[C@@H]1CC[C@@H]1[C@@H]2CC[C@]2(C)[C@@H](O)CC[C@@H]12`, for which the growth was 101%.
As to `COc1ccc([As]=[As]c2ccc(OC)c(NCS(=O)(=O)O)c2)cc1NCS(=O)(=O)O` (stereo not given), the growth was 9.01% (active).
With `CCn1c2ccccc2c2cc(C(=O)c3ccc(C)c4ccccc34)ccc21`, the growth was 7.68% (active).
